Some test systems named below: NCI-H23 lung; NCI-H226 lung; NCI-H322M lung; HOP-62 NSCLC; NCI-H460 lung; HOP-92 NSCLC; NCI-H522 lung; A549/ATCC NSCLC; 786-0 renal; COLO 205 colon.
Common to all, as to experiment: NCI-60 one-dose screen, 48 h (100 = growth as untreated, 0 = no growth, -100 = all killed)
Conditions in all cases: 10 µM

Each structure is given as a SMILES string. About 83,000 compounds went through this panel and 20% of them were active in at least one assay; those are over-represented in the sample as a whole.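 Negative percent growth values reflect cell death: -40 means 40% of the cells present at the start died, and -100 means all died.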 Unmarked numbers belong to inactive results. The source made the active and inactive calls. How the source made its calls: active means growth percent below 10; inactive means the rest.

In the case of `CCOC(=O)c1cc2c(n1Cc1ccccc1)-c1oncc1CC2`, the growth with NCI-H23 lung was 89.5%; in the assay on NCI-H226 lung it was 84.4%; with NCI-H322M lung, 60.4%; in the assay with HOP-62 NSCLC it was 92.5%; in the assay on NCI-H460 lung, 19.6%; in the assay with HOP-92 NSCLC, 75.6%. Also, the growth in the assay with NCI-H522 lung is 41.1%; with A549/ATCC NSCLC, 89.1%; with 786-0 renal it was 107%; in the assay with COLO 205 colon it was 86.2%.
On to `CCc1cc2n(n1)-c1ncc(C(=O)OC)cc1Oc1ccccc1-2`, for which the growth is 104% with NCI-H23 lung; 99.8% in the assay on NCI-H226 lung; 108% in the assay on NCI-H322M lung; 95.4% in the assay on HOP-62 NSCLC; 104% in the assay with NCI-H460 lung; 86.2% in the assay with HOP-92 NSCLC. Moreover, the growth in the assay on NCI-H522 lung is 94.2%; in the assay on A549/ATCC NSCLC it was 91.4%; in the assay on 786-0 renal, 100%; in the assay on COLO 205 colon, 116%.
In the case of `Cc1nc2ccc(-n3c(-c4ccc(Cl)cc4)nc4ccccc4c3=O)cc2n1Cc1ccccc1`, the growth in the assay with NCI-H23 lung was 87.8%; in the assay with NCI-H226 lung, 87.8%; in the assay with NCI-H322M lung, 96.5%; in the assay on HOP-62 NSCLC, 81.9%; with NCI-H460 lung it was 102%; in the assay with HOP-92 NSCLC it was 80.3%. Besides, the growth in the assay with NCI-H522 lung is 74.2%; in the assay with A549/ATCC NSCLC, 79.6%; in the assay with 786-0 renal, 105%; with COLO 205 colon, 93.8%.
For the compound `C/C(=N\NC(N)=S)C(C)(C)O`, the growth is 93.6% in the assay with NCI-H23 lung; 89.2% with NCI-H226 lung; 104% in the assay on NCI-H322M lung; 104% with HOP-62 NSCLC; 104% in the assay with NCI-H460 lung; 88.1% in the assay with HOP-92 NSCLC. The growth in the assay on NCI-H522 lung was 109%; in the assay on A549/ATCC NSCLC, 83.4%; with 786-0 renal, 96.3%; in the assay with COLO 205 colon, 119%.
For the compound `CCN(CC)CC(O)Cc1ccc(OC)cc1` (stereo not given), the growth is 108% with NCI-H23 lung; 99.5% in the assay with NCI-H226 lung; 121% with NCI-H322M lung; 104% in the assay with HOP-62 NSCLC; 117% in the assay on NCI-H460 lung; 108% in the assay on HOP-92 NSCLC. The growth in the assay with NCI-H522 lung is 97.8%; with A549/ATCC NSCLC, 104%; in the assay on 786-0 renal, 100%; in the assay on COLO 205 colon it was 109%.
Consider `CN(C1c2ccccc2Oc2ccccc21)S(=O)(=O)c1cc(Cl)ccc1Cl`, for which the growth in the assay on NCI-H23 lung is 69.8%; in the assay on NCI-H226 lung, 62.7%; in the assay on NCI-H322M lung it was 78.4%; in the assay on HOP-62 NSCLC, 48.6%; in the assay with NCI-H460 lung, 34.5%; with HOP-92 NSCLC it was 34.8%. The growth in the assay with NCI-H522 lung was 3.68% (active); in the assay on A549/ATCC NSCLC, 52.4%; in the assay with 786-0 renal, 64.1%; in the assay with COLO 205 colon it was 53%.
In the case of `C/C(=N\NC(=O)c1sc(=S)n(C)c1N)c1cc2ccccc2o1`, the growth is 71.6% in the assay with NCI-H23 lung; 73.9% in the assay on NCI-H226 lung; 45.4% with NCI-H322M lung; 69.4% in the assay with HOP-62 NSCLC; 37.2% with NCI-H460 lung; 58.8% in the assay with HOP-92 NSCLC. Moreover, the growth was 36.2% with NCI-H522 lung, 45.4% with A549/ATCC NSCLC, 57.3% in the assay on 786-0 renal and 107% in the assay on COLO 205 colon.
Consider `COc1cc2ccnc(C=O)c2cc1OC`, for which the growth in the assay on NCI-H23 lung is 83.5%; in the assay with NCI-H226 lung, 101%; with NCI-H322M lung it was 87.5%; with HOP-62 NSCLC, 89.7%; in the assay on NCI-H460 lung, 107%; in the assay on HOP-92 NSCLC, 51.2%. The growth with NCI-H522 lung was 68.4%; in the assay with A549/ATCC NSCLC it was 101%; in the assay on 786-0 renal it was 99.9%; in the assay with COLO 205 colon, 92.9%.
In the case of `N=C(N)c1ccc(-c2ccc(-c3cccs3)s2)nc1`, the growth is 71.2% in the assay on NCI-H23 lung; 67.6% with NCI-H226 lung; -13.1% (active) in the assay on NCI-H322M lung; 66.5% with HOP-62 NSCLC; -22% (active) in the assay with NCI-H460 lung; -9.04% (active) in the assay with HOP-92 NSCLC. Also, the growth in the assay on NCI-H522 lung was 72.8%; with A549/ATCC NSCLC, 2.67% (active); with 786-0 renal, 56.2%; in the assay with COLO 205 colon, -94% (active).
In the case of `CCOC(=O)c1sc(Nc2ncccn2)nc1-c1ccccn1`, the growth in the assay with NCI-H23 lung was 84.4%; in the assay with NCI-H226 lung, 92.8%; in the assay with NCI-H322M lung it was 85%; in the assay on HOP-62 NSCLC it was 92%; with NCI-H460 lung it was 66.9%; in the assay on HOP-92 NSCLC, 97.5%. For the same compound, the growth in the assay on NCI-H522 lung was 85.7%; with A549/ATCC NSCLC, 84.3%; in the assay on 786-0 renal it was 97.9%; in the assay on COLO 205 colon, 98.3%.
Turning to `CCOC(=O)c1ccc(N(C=O)CCC(=O)CCl)cc1`, the growth in the assay on NCI-H23 lung is 19.5%; in the assay on NCI-H226 lung, 36.2%; with NCI-H322M lung, 75.6%; with HOP-62 NSCLC, 29.8%; in the assay on NCI-H460 lung, 4.12% (active); in the assay with HOP-92 NSCLC, -7.96% (active). Besides, the growth in the assay on NCI-H522 lung is -71.9% (active); in the assay with A549/ATCC NSCLC, 12.3%; in the assay with 786-0 renal it was 2.2% (active); in the assay with COLO 205 colon it was -9.81% (active).
As to `Nc1c(C(=O)Nc2ccccc2F)sc2nc3c(cc12)C(=O)CCC3`, the growth in the assay with NCI-H23 lung was 42.8%; with NCI-H226 lung, 75.1%; with NCI-H322M lung, 68.8%; in the assay on HOP-62 NSCLC, 42.7%; in the assay with NCI-H460 lung, 11.4%; in the assay on HOP-92 NSCLC, 53.6%. The growth in the assay on NCI-H522 lung is -15.2% (active); in the assay on A549/ATCC NSCLC, 22%; in the assay on 786-0 renal, 41.5%; in the assay with COLO 205 colon it was 5.76% (active).
As for `CCCCC(CC#N)(CCC)CCC`, the growth is 105% with NCI-H23 lung; 109% in the assay on NCI-H226 lung; 95.6% with NCI-H322M lung; 116% in the assay on HOP-62 NSCLC; 109% with NCI-H460 lung; 99.7% in the assay on HOP-92 NSCLC. For the same compound, the growth in the assay with NCI-H522 lung was 97.5%; in the assay on A549/ATCC NSCLC, 94.4%; with 786-0 renal, 95.5%; in the assay on COLO 205 colon it was 106%.
On to `CCOC(=O)CNC(=O)Nc1ccc(Oc2ccc(NC(=O)NCC(=O)OCC)cc2)cc1`, for which the growth in the assay on NCI-H23 lung was 104%; in the assay on NCI-H226 lung, 98.8%; with NCI-H322M lung it was 96.3%; in the assay on HOP-62 NSCLC, 96.1%; in the assay with NCI-H460 lung it was 101%; with HOP-92 NSCLC, 92.2%. The growth in the assay on NCI-H522 lung is 96.2%; in the assay on A549/ATCC NSCLC, 90.6%; in the assay with 786-0 renal, 105%; with COLO 205 colon, 105%.

The record behind these values is PubChem BioAssay (NCI).
